# Reference: PubChem BioAssay AID485364 (National Center for Advancing Translational Sciences (NCATS), 2010)
# The whole screen tested about 360,000 compounds, of which about 11,000 (3.1%) were called active. Entries that show only a call come without a potency. Not shown: some 4% with an inconclusive outcome. This is one part of a sample in which actives are shown more often than they occur. Calls follow the shape of the dose curve; as a rule, active = well fitted inhibition curve with a large enough effect; inconclusive = small, poorly fitted or top-dose-only effect; inactive = no such curve, though single readings can be large or run the other way.
# Target: Schistosoma mansoni thioredoxin glutathione reductase (TGR) (UniProt Q962Y6)
# Assay: qHTS Assay for the Inhibitors of Schistosoma Mansoni Peroxiredoxins; also: nearly all actives have a fitted effect of over 60% in size
# Conditions: purified TGR, DTNB reduction, TNB absorbance 405 nm; series mostly up to 114 µM
# Method in brief: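 First, TGR (20 nM dispensed) and NADPH were mixed with compound. Second, a 15 min room-temperature incubation followed. Third, further NADPH and then DTNB were added to start the reaction. Finally, TNB absorbance was monitored kinetically.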
# Potency is read from the fitted curve at half-maximal effect.
row,SMILES,Potency
1,COc1cc(Cl)c(C)cc1NC(=O)CCc1nc2cccnc2n1Cc1cccs1,inactive
2,CCOC(=O)c1cc2c(=O)n3ccccc3nc2n(CCCOC)c1=NC(=O)C(C)Oc1ccccc1 (configuration not stated),inactive
3,O=C(CCc1nnc(Cc2ccc3c(c2)OCO3)o1)NCCc1ccccc1Cl,31.6 µM (active)
4,CCN(CC)c1cc(NC2CCCCC2)c2c3c(onc13)-c1ccccc1C2=O,inactive
5,Cc1ccc(C2Nc3cccc4cccc(c34)N2)cc1,17.8 µM (active)
6,O=S(=O)(c1ccc(Cl)cc1)c1nc(-c2ccco2)oc1N1CCCCC1,14.1 µM (active)
7,COC(=O)CC1Oc2ccccc2-n2cc(-c3ccccc3)nc21 (configuration not stated),inactive
8,Cc1oc(-c2ccccc2F)nc1CS(=O)CC(=O)NCCN1CCCCC1C (configuration not stated),inactive
9,CCOC(=O)CN1C(C(=O)c2ccccc2)=C(OC(=O)C(C)(C)C)c2ccccc2S1(=O)=O,inactive
10,O=C(Cc1ccc(S(=O)(=O)N2CCCC2)s1)NC1CCCCCC1,inactive
11,CCC(=O)N1CCc2cc(Br)cc(S(=O)(=O)Nc3ccc(C)cc3C)c21,inactive
12,COc1ccc(-c2nn3c(-c4ccc(OC)cc4)nnc3c3ccccc23)cc1,inactive
13,C=CCn1c(SCC(=O)Nc2ccc(NC(C)=O)cc2)nc2sc(C)c(C)c2c1=O,inactive
14,Cc1ccc(Cl)cc1-c1ccc(/C=N/n2cnnc2)o1,inactive
15,Cc1ccc(N2C(=O)CC(Sc3ncn[nH]3)C2=O)cc1 (configuration not stated),0.447 µM (active)
16,CCN1C(=O)[C@@H]2[C@@H](c3ccc(-c4ccccc4)cc3)N3CCCC[C@@]3(C(=O)OC)[C@@H]2C1=O,35.5 µM (active)
17,Cc1ccc(NC(=O)CSc2nnc3[nH]c(=O)cc(C)n23)cc1Cl,inactive
18,N#Cc1ccc(-c2cccs2)nc1SCc1ccc(Br)cc1,inactive
19,Cc1cccc(C(=O)Nc2nnc(Cc3c[nH]c4ccccc34)s2)c1,inactive
20,CN(C)CCOC(=O)C(c1ccccc1)C1(O)CCCC1 (configuration not stated),inactive
21,CCc1ccccc1NC(=O)N1CCC2(CC1)Oc1ccccc1C(=O)N2Cc1ccccc1F,inactive
22,COc1ccc(NC(=O)C2CCN(c3ccc(Sc4ccc(C)cc4)nn3)CC2)c(OC)c1,inactive
23,Cc1nc2ccccc2c(-c2ccccc2)c1C(=O)c1ccccc1,inactive
24,COc1ccc(-c2nnc(NC(=O)CS(=O)(=O)c3ccc(Cl)cc3)o2)c(OC)c1,inactive
25,COc1cccc(CNC(=O)CCc2nc(-c3ccc(C)cc3)no2)c1,inactive
26,CC1CCCN(C(=O)c2cc(-c3ccco3)nc3ccccc23)C1 (configuration not stated),31.6 µM (active)
27,CC(=O)NCC(O)c1ccc([N+](=O)[O-])cc1 (configuration not stated),inactive
